# Data: PubChem BioAssay (NCATS)
# Activity calls are given as the source filed them. The rule behind the calls is not given here.
# System: HIV-1 nucleocapsid protein NCp7 (binding to TG oligonucleotide)
# Test: HIV Nucleocapsid (AID 346);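 note: potency is for inhibitors that block NC binding and lower polarization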
# Conditions: HIV-1 NC / fluorescein-TGTGTGTG probe, fluorescence polarization
# Outline: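 NCp7 100 nM + fluorescein TG4xF 10 nM; Hepes pH 7.5/250mM NaCl/1uM ZnCl2/0.004% PEG 20000; 1 hr RT; FP, 45 s exposure; oligo-only wells as negative control.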
# Potency is the fitted concentration of half-maximal effect.
row,SMILES,Potency
1,COc1ncc2nc(-c3ccccc3)c(=O)n(-c3ccccc3)c2n1,> 20 µM (inactive)
2,Cc1nc2cnc(Nc3ccccc3)nc2n(C2CC2)c1=O,> 20 µM (inactive)
3,O=C(Nc1cccc(F)c1)N1CCC2(CC1)CCN(C(=O)c1ccncc1)CC2,> 20 µM (inactive)
4,c1ccc(CNc2nc(-c3cccnc3)nc3ccccc23)cc1,> 20 µM (inactive)
5,Cc1noc(C)c1-c1cc(NCc2ccccc2)ncn1,> 20 µM (inactive)
6,c1ccc2c(N3CCNCC3)nc(-c3ccc4c(c3)OCO4)nc2c1,> 20 µM (inactive)
7,Cc1noc(C)c1-c1ccc2ncnc(Nc3ccc(F)cc3)c2c1,> 20 µM (inactive)
8,COCCn1c(=O)cnc2cnc(N(C)C)nc21,> 20 µM (inactive)
9,O=C(c1cccc(F)c1)N1CCC[C@@]2(CCN(Cc3nccs3)C2)C1,> 20 µM (inactive)
10,COc1ccc2[nH]cc(CCNc3ccnc(-c4ccccc4Cl)n3)c2c1,> 20 µM (inactive)
11,c1ccc(C(c2ccccc2)N2CC[C@@]3(CCCNC3)C2)cc1,> 20 µM (inactive)
12,CS(=O)(=O)Nc1cccc(-c2nc(NCc3cccs3)c3ccccc3n2)c1,> 20 µM (inactive)
13,COc1ccccc1CNc1ncncc1-c1ccc2c(c1)OCO2,> 20 µM (inactive)
14,CS(=O)(=O)Nc1cccc(-c2nccc(NCc3ccccc3)n2)c1,> 20 µM (inactive)
15,O=C(c1cnccn1)N1CCC2(CCCN(Cc3nccs3)C2)CC1,> 20 µM (inactive)
16,COc1cccc(Cn2c(=O)cnc3cnc(N(C)C)nc32)c1,> 20 µM (inactive)
17,COc1cccc(Cn2c(=O)c(-c3cccc(C#N)c3)nc3cnc(OC)nc32)c1,> 20 µM (inactive)
18,COc1ccccc1-c1ccc2ncnc(N3CCN(C)CC3)c2c1,> 20 µM (inactive)
19,Cc1nc2cnc(OCc3ccccc3)nc2n(CCC#N)c1=O,> 20 µM (inactive)
20,CC(C)CN1CCC2(CC1)CCN(C(=O)c1cnccn1)CC2,> 20 µM (inactive)

row,SMILES,Potency
1,O=C(c1cc(C(F)(F)F)cc(C(F)(F)F)c1)N1CCC[C@@]2(CCN(Cc3ccccc3)C2)C1,> 4 µM (inactive)
2,COc1ccccc1-c1nccc(NCc2cnc(C)cn2)n1,> 20 µM (inactive)
3,COC(=O)N1CCC2(CC1)CN(C(c1ccccc1)c1ccccc1)C2,> 20 µM (inactive)
4,COc1ccc2[nH]cc(CCNc3ccnc(-c4c(C)noc4C)n3)c2c1,> 20 µM (inactive)
5,CC(=O)N1CCC[C@@]2(CCN(c3ccccc3)C2)C1,> 20 µM (inactive)
6,COc1ccc(Oc2ncc3nc(-c4ccc(F)cc4)c(=O)n(C)c3n2)cc1,> 20 µM (inactive)
7,COCC(=O)N1CCC[C@@]2(CCN(C(=O)Nc3ccc(OC)cc3)C2)C1,> 20 µM (inactive)
8,COc1ccc(NC(=O)N2CC3(CCN(C(=O)c4cnccn4)CC3)C2)cc1,> 20 µM (inactive)
9,CN(C)c1ncc2nc(-c3cn(C)c4ccccc34)c(=O)n(C[C@H]3CCCO3)c2n1,> 20 µM (inactive)
10,O=C(Nc1ccccc1)N1CCC2(CC1)CCN(C(=O)c1ccco1)CC2,> 20 µM (inactive)
11,O=C(Nc1cccc(F)c1)N1CCC2(CCNCC2)CC1,> 20 µM (inactive)
12,Cc1cnc(CNc2ccnc(-c3ccccc3C(F)(F)F)n2)cn1,> 20 µM (inactive)
13,Cc1cnc(CNc2ncncc2-c2cccc(C#N)c2)cn1,> 20 µM (inactive)
14,N#Cc1cccc(-c2nc3cnc(N4CCOCC4)nc3n(C3CC3)c2=O)c1,> 20 µM (inactive)
15,COc1cccc(-c2nccc(NCc3ccc(OC)cc3OC)n2)c1,> 20 µM (inactive)
16,CC(C)NC(=O)N1CCC2(CC1)CCN(C(=O)c1cccn1C)CC2,> 20 µM (inactive)
17,O=S(=O)(c1ccccc1)N1CCC2(CCCN(C(c3ccccc3)c3ccccc3)C2)CC1,> 20 µM (inactive)
18,COc1ccc(-c2nc3cnc(Oc4cccc(Cl)c4)nc3n(C3CC3)c2=O)cc1,> 20 µM (inactive)
19,O=c1c(-c2cc(F)cc(F)c2)nc2cnc(N3CCNCC3)nc2n1Cc1ccc(F)cc1,> 20 µM (inactive)
20,Cc1ccccc1-c1cncnc1Nc1ccc(F)cc1,> 20 µM (inactive)
